Sfp PPTase inh – inhibitors of Bacillus subtilis Sfp phosphopantetheinyl transferase; AID 1490; Potency, µM, for the others: largest response in the series, negative = inhibition, most hits filed as inhibitors; Biochemical Sfp PPTase activity, qHTS; 310,000 compounds, 3.5% hits;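 further: the enzyme is Sfp with the accession as filed and its product quenches rhodamine fluorescence; potency means the concentration at half of the fitted maximal effect; 0% = enzyme reaction without inhibitor and -100% = no enzyme wells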
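Fluorescence-quenching assay with 15 nM Sfp, 5 uM rhodamine-CoA and 12.5 uM BHQ-2-labelled ybbR peptide in pH 7.6 Hepes/MgCl2 buffer. Enzyme was pre-incubated with compound for 15 min at room temperature. Rate was taken from the 30-min fluorescence change (525/598 nm).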
Tau FP inhib – inhibitors of human tau fibril formation; P10636; K18 P301L tau heparin fibrillization, Alexa594 FP, 6 h; Potency, µM (titrated, usually from 57.7 µM), for the others: at the highest dose activity, negative = inhibition, usual class: inhibitors; 280,000 compounds, 0.39% hits; AID 1468; further: potency means the concentration at half of the fitted maximal effect; nearly all actives have a fitted effect of over 55% in size
Target sequence (P10636 561-689 P618L limits assumed): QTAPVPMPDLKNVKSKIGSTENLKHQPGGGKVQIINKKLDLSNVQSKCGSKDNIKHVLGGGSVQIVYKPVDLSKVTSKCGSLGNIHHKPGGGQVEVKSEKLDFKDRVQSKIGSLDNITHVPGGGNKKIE
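Read-out: fluorescence polarization of Alexa 594-labeled tau (0.24 uM), 555 nm excitation, 632 nm emission. Mixtures held 15 uM unlabeled K18 P301L, compound and 20 uM heparin, pH 7 acetate buffer, incubated 6 hr at 37 C.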
Tau ThT inhib – inhibitors of human tau fibril formation, thioflavin T binding | P10636 | recombinant tau K18 P301L, heparin-induced fibrillization, ThT fluorescence | Potency, µM (series often up to 57.4 µM), for the others: at the highest dose activity, negative = inhibition, usual class: inhibitors | 270,000 compounds, 2.1% hits | AID 1460; further: potency means the concentration at half of the fitted maximal effect; nearly all actives have a fitted effect of over 55% in size
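Tau K18 P301L fragment (15 uM unlabeled plus 0.24 uM Alexa 594-labeled) in 100 mM sodium acetate pH 7 with compound, fibrillization induced by 20 uM heparin for 6 hr at 37 C. Thioflavin T (30 uM) added, fluorescence read after 1 hr (ex 450, em 510 nm).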
JMJD2E inh – blocks human JMJD2E demethylase activity; 230,000 compounds, 1.6% hits; AID 2147; B2RXH2; JMJD2E catalytic domain, FDH-coupled NADH fluorescence (FDH is formaldehyde dehydrogenase); Potency, µM (top dose mostly 57.1 µM), inactives show at the highest dose activity change, negative = inhibition, most hits filed as inhibitors; active means well fitted inhibition curve with a large enough effect, not every such curve was filed as active; inconclusive means small, poorly fitted or top-dose-only effect, or another doubt; inactive means no such curve, though single readings can be large or run the other way;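 further: potency means the concentration at half of the fitted maximal effect; 0% = wells with enzyme and -100% = buffer wells without enzyme; nearly all actives have a fitted effect of over 50% in size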
Target sequence (B2RXH2 1-337 limits assumed): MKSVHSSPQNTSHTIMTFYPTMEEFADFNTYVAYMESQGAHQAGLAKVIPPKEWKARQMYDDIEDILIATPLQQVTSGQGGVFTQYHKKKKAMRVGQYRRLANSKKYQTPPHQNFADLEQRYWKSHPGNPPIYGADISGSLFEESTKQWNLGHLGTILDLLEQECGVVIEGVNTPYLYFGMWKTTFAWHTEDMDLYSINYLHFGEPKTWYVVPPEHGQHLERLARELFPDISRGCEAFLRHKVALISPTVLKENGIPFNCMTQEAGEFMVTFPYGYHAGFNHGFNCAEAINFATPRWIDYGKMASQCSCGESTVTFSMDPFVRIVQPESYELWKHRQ
FBPA coupling cs – coupling enzyme interference in Giardia aldolase counter-screen. coupling enzyme system counterscreen, AmpLite Red fluorescence. activity change, negative = inhibition, % at 58.2 µM, hits read low. AID 2472. 290,000 compounds, 0.67% hits; in the data active means activity change below about -30%
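Coupling enzymes only (glyceraldehyde-3-phosphate) + compound, at 57.5 uM final, 10 min RT; add substrate/coupling/AmpLite Red mix, 20 min RT; fluorescence ex 525/em 598 nm. Actives flag coupling-system interference.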
Tau fluor cs – counter-screen for tau fibril formation inhibitors; Potency, µM (top dose mostly 57.7 µM), for the others: top-dose activity change, negative = decrease; AID 1463; tau K18 P301L (four-repeat tau fragment) Alexa594 fluorescence, heparin fibrillization; 280,000 compounds, 0.93% hits; further: potency means the concentration at half of the fitted maximal effect; nearly all actives have a fitted effect of over 55% in size
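Human K18 P301L tau (15 uM unlabeled plus 0.24 uM Alexa 594-labeled, final) in 100 mM sodium acetate pH 7 was mixed with compound and 20 uM heparin and incubated 6 hr at 37 C.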
* hit, by the source's call; ? = inconclusive; nt = not tested or not shown; ! = not active in a repeat; [ ] = remark or other dose. In the library only some 5.3% were active in any assay of this set; here they are far more common. Unless noted, the call rests on the fitted dose curve; in most records, active means well fitted curve in the direction sought with a large enough effect; inconclusive means small, poorly fitted or top-dose-only effect, or another doubt; inactive means no such curve, though single readings can be large; an effect the other way counts as inactive or inconclusive. Unless noted, on the % scale 0 is the no-effect control and ±100 the full control effect.

SMILES | Sfp PPTase inh | Tau FP inhib | Tau ThT inhib | JMJD2E inh | FBPA coupling cs | Tau fluor cs
CC(=O)O[C@@H]1[C@@H](O)CN[C@@H]1Cc1ccccc1 | -9% | nt | nt | nt | -1 | nt
CN(C)c1ccc(/C=N/n2c(-c3cccnc3)n[nH]c2=S)cc1 | -8% | -14% | -9% | ? | -1 | -10%
CCOc1ccc(NC(=O)c2c(NCc3cccs3)sc3c2CCC(C)C3)cc1 (centres undefined) | nt | 4% | ? | nt | nt | -24%
COc1ccc(Oc2ncc3nc(-c4cc(F)cc(F)c4)c(=O)n(C[C@H]4CCCO4)c3n2)cc1 | -13% | nt | nt | nt | -5 | nt
O=C(Nc1ccc(Cl)cc1)Nc1ccc(N2CCOCC2)cc1 | 9% | 14% | ? | -4% | 0 | ?
COC(=O)Cc1c(C)c2c(OCc3nn[nH]n3)cc(C)cc2oc1=O | 8% | 6% | -5% | ? | 15 | 3%
OC[C@H]1NC[C@@H](O)[C@@H](O)[C@H]1O | -20% | -4% | -7% | 3% | 5 | -10%
CCn1c(=O)[nH]c2ccccc2c1=O | 9% | -4% | -1% | -8% | -3 | -6%
COc1ccccc1CNc1cc(-c2cccc(C#N)c2)ncn1 | -6% | nt | nt | nt | -1 | nt
Cc1cccn2cc(-c3cccc(NC(=O)C(C)C)c3)nc12 | nt | -4% | -7% | nt | nt | 0%
Cn1c(=N)n(CC(O)c2ccco2)c2ccccc21 (centres undefined) | 89µM* | -2% | 5% | 5% | -1 | 10%
CC1(C)C(=O)C(c2ccccc2)=C2CN3C(=O)N(CCc4ccccc4)C(=O)C3(Cc3ccccc3)C=C21 (centres undefined) | 8% | -4% | -15% | -10% | 0 | -15%
CCOc1ccc(-c2n[nH]c(C)c2-c2ccccc2OC)c(O)c1 | 32% | 4% | 0% | -3% | -12 | -6%
COc1ccc([N+](=O)[O-])cc1C(=O)C(=O)c1ccccc1 | -2% | nt | nt | nt | 0 | nt
Cc1ccc(C2CC(=O)Oc3ccc(O)cc32)cc1 (centres undefined) | ? | 4%[126 µM] | -14%[126 µM] | nt | -2 | -15%[126 µM]
Cc1ccc2c(c1)c(N=Nc1cccc(C(=O)O)c1)c(O)n2C | 13% | 2% | 14µM* | -1% | 15 | -7%
CN1CCc2nc3sc(C(=O)NCc4ccccc4)c(N)c3cc2C1 | -27% | -12% | 14µM* | ? | -6 | ?
O=c1c(CCc2ccccc2)nc2cnc(Nc3ccccc3)nc2n1Cc1cccs1 | 22% | nt | nt | nt | 1 | nt
COC(=O)Cn1c(=O)c2c(n(Cc3ccccc3)c1=O)N/C(=C/c1ccc(Br)cc1)C2=O | 5% | 9% | 16µM* | -3% | 1 | ?
COc1ccc(OC)c(S(=O)(=O)Nc2ccc(O)c3ccccc23)c1 | 20µM* | ? | 25µM* | ? | -58* | 28µM*[quencher]
COC(=O)CCCC1=CC2=CC(=O)C(C)(OC(=O)c3cccs3)C(=O)C2=CN1C1CCCCC1 (centres undefined) | -4% | 10%[11.6 µM] | -13%[11.5 µM] | ? | -41*! | -6%[11.6 µM]
CN1C(=O)/C(=C/C=C2\SCCN2C)N(C)C1=S | -12% | -8% | 28µM* | -5% | -17 | -15%
COCCNC(=O)/C(C#N)=C/c1cccc(/C=C(\C#N)C(=O)NCCOC)c1 | 20µM* | 6% | 0% | -3% | 1 | 8%
O=C1CCN2C=Nc3cccc4ccc1c2c34 | 12% | -5% | ? | ? | -30* | -16%
COCCn1c(-c2ccco2)csc1=Nc1cccnc1 | 20µM* | -3% | ? | -10% | -9 | -12%
C=C1c2cccc(O)c2C(O)=C2C(=O)[C@]3(O)C(O)=C(C(N)=O)C(=O)[C@@H](N(C)C)[C@@H]3[C@@H](O)[C@H]12 | 35µM* | ? | ? | ? | -2 | ?
CN1CCc2c(sc3c2C(=O)NC(c2ccccc2)N3)C1 (centres undefined) | 56µM* | ? | ? | ? | -22 | 1%

Screening results from PubChem BioAssay.
